# Assay results: PubChem BioAssay (NCI)
# The panel holds about 83,000 compounds, 20% with a hit somewhere; the sample as a whole holds those more often.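 Growth was measured after 48 h exposure to one concentration of compound in 96-well plates. Values under 10 count as active.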 Unmarked numbers belong to inactive results. Calls of active or inactive are those of the source.
# Tests used:
# Experiment in all cases: NCI-60 one-dose screen, 48 h (100 = growth as untreated, 0 = no growth, -100 = all killed)
# Conditions in all cases: 10 µM unless noted
# SR leukemia = test system: SR leukemia
# RPMI-8226 leukemia = test system: RPMI-8226 leukemia
# OVCAR-8 ovarian = test system: OVCAR-8 ovarian
# OVCAR-5 ovarian = test system: OVCAR-5 ovarian
# OVCAR-4 ovarian = test system: OVCAR-4 ovarian
# SK-OV-3 ovarian = test system: SK-OV-3 ovarian
# IGROV1 ovarian = test system: IGROV1 ovarian
# OVCAR-3 ovarian = test system: OVCAR-3 ovarian
# HS 578T breast = test system: HS 578T breast
# NCI/ADR-RES ovarian = test system: NCI/ADR-RES ovarian
# T-47D breast = test system: T-47D breast
# BT-549 breast = test system: BT-549 breast
# MDA-MB-435 melanoma = test system: MDA-MB-435 melanoma
# SW-620 colon = test system: SW-620 colon
# MCF7 breast = test system: MCF7 breast
# HCT-116 colon = test system: HCT-116 colon
# HCC-2998 colon = test system: HCC-2998 colon
# KM12 colon = test system: KM12 colon
Structure (SMILES),growth (SR leukemia),growth (RPMI-8226 leukemia),growth (OVCAR-8 ovarian),growth (OVCAR-5 ovarian) [%],growth (OVCAR-4 ovarian),growth (SK-OV-3 ovarian) [%],growth (IGROV1 ovarian) [%],growth (OVCAR-3 ovarian),growth (HS 578T breast),growth (NCI/ADR-RES ovarian) [%],growth (T-47D breast),growth (BT-549 breast),growth (MDA-MB-435 melanoma),growth (SW-620 colon),growth (MCF7 breast),growth (HCT-116 colon),growth (HCC-2998 colon) [%],growth (KM12 colon)
N[C@H]1CCC[C@@H]1NCCCCN1C(=O)c2cccc3cccc(c23)C1=O,20%,75.1%,39.9%,74,36%,95.2,39.3,61.3%,68.2%,79.1,82.6%,74.1%,89.5%,30%,52.8%,32%,53.9,48.4%
O=C1c2ccccc2C(=O)c2cc(Cn3cc[n+](Cc4ccc5ccccc5c4)c3)ccc21,73.7%,17.2%,89.5%,84.6,58.7%,105,29.6,40.8%,92.6%,104,70.1%,60.1%,84.8%,84.2%,59.2%,84.3%,79.1,77.8%
CNC1(C#N)CCN(Cc2ccccc2)CC1,132%,110%,113%,100,103%,99.4,101,99.9%,104%,103,5.3% (active),203%,95.4%,105%,102%,106%,106,103%
CC(=O)OCCc1ccccc1,85.3%,93.5%,98.7%,91.2,106%,102,101,137%,104%,86.3,66.7%,107%,104%,105%,103%,94.7%,87,150%
CCOc1ccc2nc(-c3cccc(OCC(=O)NC(C)C)c3)nc(Nc3ccc(-c4cn[nH]c4)cc3)c2c1,0.178% (active),-18.4% (active),-22.7% (active),40.8,-60.3% (active),68.4,20.9,-3.59% (active),-44.5% (active),14.3,-25.2% (active),-44.2% (active),6.53% (active),7.06% (active),-16.8% (active),5.64% (active),24.6,5.29% (active)
CC(=O)Nc1nccs1,111%,102%,103%,84.3,117%,98.8,94.7,99.6%,91.7%,94.3,97.7%,112%,106%,92.5%,91.2%,101%,102,96%
CCCNCC(=O)Nc1ccc(C(=O)OC(C)(C)CC)cc1,90.6%,99.8%,104%,111,118%,105,99.5,102%,105%,105,103%,77.4%,113%,105%,103%,84.1%,99.9,104%
Nc1c(-c2nc3ccc(Br)cc3c(=O)[nH]2)nnn1-c1ccccc1,57.7%,92.1%,97.7%,95.8,6.63% (active),112,90.3,80.2%,91.8%,80.9,78.3%,63.1%,72.2%,88.1%,78.7%,48.2%,80.6,61.6%
